According to PubChem BioAssay (EPA / NIEHS):
Calls of active or inactive are those of the source. How the source made its calls: active means hit-call score of the fitted dose curve at least 0.9, where 1 is the maximum; inactive means score below 0.9.

Experiments:
[1] = molecular target: Paired box protein Pax-6 (Homo sapiens) (UniProt P26367); test: ATG_Pax6_CIS: Attagene CIS-FACTORIAL HepG2 Assay for human Paired Box 6 (PAX6) (AID 2282956); settings: HepG2 CIS-FACTORIAL PAX6 reporter transcription, RNA readout; actives raise or lower the signal
Chain of Paired box protein Pax-6 (Homo sapiens) (P26367 whole entry, looked up): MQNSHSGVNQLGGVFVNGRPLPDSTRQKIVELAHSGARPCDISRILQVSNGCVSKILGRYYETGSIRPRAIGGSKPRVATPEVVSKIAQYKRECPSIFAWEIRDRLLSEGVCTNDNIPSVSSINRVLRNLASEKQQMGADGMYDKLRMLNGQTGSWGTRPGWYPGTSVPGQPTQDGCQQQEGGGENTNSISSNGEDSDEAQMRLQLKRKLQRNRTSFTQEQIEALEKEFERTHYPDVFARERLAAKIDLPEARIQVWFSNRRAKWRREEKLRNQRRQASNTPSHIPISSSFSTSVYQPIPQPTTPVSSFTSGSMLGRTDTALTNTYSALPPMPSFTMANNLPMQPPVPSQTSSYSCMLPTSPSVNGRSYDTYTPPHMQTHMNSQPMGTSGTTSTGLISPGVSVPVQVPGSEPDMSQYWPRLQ
Summary of the method: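 Values derive from bidirectional curve fitting of reporter mRNA signal relative to DMSO. HepG2 cells bearing transfected cis-regulated MRTUs were exposed for 24 h; transcripts were read by RT-PCR and capillary electrophoresis.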

[2] = ATG_PXRE_CIS: Attagene CIS-FACTORIAL HepG2 Assay for human Pregnane X Receptor Element (PXRE) (AID 2282957); settings: HepG2 Attagene CIS-FACTORIAL PXRE reporter, mRNA; actives raise or lower the signal
Summary of the method: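 Reporter transcripts under endogenous PXR-responsive cis-regulation quantified from total RNA of transfected HepG2 cells 24 h post-dosing, via RT-PCR with fluorescent primer extension and capillary electrophoresis. Gain or loss of signal fitted against DMSO baseline.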

[3] = ATG_PPRE_CIS: Attagene CIS-FACTORIAL HepG2 Assay for human Peroxisome Proliferator-activated Response Element (PPRE) (AID 2282958); settings: HepG2 PPRE cis-element reporter, Attagene transcription factor profiling; actives raise or lower the signal
Summary of the method: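 Transcript-level reporter induction in transfected HepG2 cells after 24 h chemical exposure, quantified by fluorescence from RT-PCR products separated by capillary electrophoresis.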

[4] = ATG_RORE_CIS: Attagene CIS-FACTORIAL HepG2 Assay for human RAR-related Orphan Receptor Element (RORE) (AID 2282959); settings: HepG2 Attagene cis-factorial RORE reporter, mRNA; actives raise or lower the signal
Summary of the method: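 Multiplexed reporter assay measuring mRNA induction from a cis promoter element in transiently transfected HepG2 cells after 24 h treatment. Detection via RT-PCR and capillary electrophoresis fluorescence; DMSO serves as baseline.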

[5] = ATG_Sox_CIS: Attagene CIS-FACTORIAL HepG2 Assay for human SRY-box transcription factor (SOX) (AID 2282960); settings: HepG2 Attagene cis-factorial SOX reporter, mRNA; actives raise or lower the signal
Summary of the method: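 Cells were transfected with reporter constructs under cis-regulatory promoters, then exposed to chemicals for 24 h. Reporter transcripts were quantified by fluorescence after RT-PCR and capillary electrophoresis; activity was fitted in both directions against DMSO.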

[6] = molecular target: Transcription factor Sp1 (Homo sapiens) (UniProt P08047); test: ATG_Sp1_CIS: Attagene CIS-FACTORIAL HepG2 Assay for human Specificity Protein 1 (Sp1) (AID 2282961); settings: HepG2 Sp1 cis-reporter transcription, actives raise or lower the signal
Chain of Transcription factor Sp1 (Homo sapiens) (P08047 whole entry, looked up): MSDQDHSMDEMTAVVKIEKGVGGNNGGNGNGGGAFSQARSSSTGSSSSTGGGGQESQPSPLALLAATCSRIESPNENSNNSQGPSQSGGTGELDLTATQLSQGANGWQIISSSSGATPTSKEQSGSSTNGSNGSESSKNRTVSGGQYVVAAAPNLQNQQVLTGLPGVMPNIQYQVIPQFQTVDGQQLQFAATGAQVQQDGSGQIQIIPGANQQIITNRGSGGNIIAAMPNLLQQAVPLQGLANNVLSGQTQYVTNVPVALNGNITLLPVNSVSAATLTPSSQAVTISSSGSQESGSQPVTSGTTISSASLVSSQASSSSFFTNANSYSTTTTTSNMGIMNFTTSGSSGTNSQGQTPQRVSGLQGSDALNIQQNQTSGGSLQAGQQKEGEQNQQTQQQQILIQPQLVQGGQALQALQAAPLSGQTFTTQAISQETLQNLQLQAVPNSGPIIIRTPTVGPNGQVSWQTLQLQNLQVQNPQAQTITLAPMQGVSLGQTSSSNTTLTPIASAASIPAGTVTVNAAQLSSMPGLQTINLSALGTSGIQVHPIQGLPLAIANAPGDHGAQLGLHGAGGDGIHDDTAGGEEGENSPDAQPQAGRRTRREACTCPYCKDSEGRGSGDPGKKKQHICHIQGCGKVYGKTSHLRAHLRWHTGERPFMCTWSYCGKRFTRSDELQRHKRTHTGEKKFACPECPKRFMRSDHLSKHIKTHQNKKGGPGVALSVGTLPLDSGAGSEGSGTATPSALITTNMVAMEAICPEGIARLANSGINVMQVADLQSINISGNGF
Summary of the method: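 Measures mRNA induction of an Sp1-linked reporter in HepG2 cells 24 h post-dosing. Multiplexed reporters read by RT-PCR and capillary electrophoresis; DMSO serves as negative control and baseline.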

[7] = ATG_SREBP_CIS: Attagene CIS-FACTORIAL HepG2 Assay for human Sterol Regulatory Element Binding (SREBP) (AID 2282962); settings: HepG2 Attagene cis-factorial SREBP reporter, mRNA; actives raise or lower the signal
Summary of the method: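 Values derive from bidirectional curve fitting with DMSO as baseline. The underlying measurement is reporter mRNA from cis-element-regulated units in transiently transfected HepG2, quantified by RT-PCR and capillary electrophoresis after 24 h exposure.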

[8] = molecular target: Signal transducer and activator of transcription 3 (Homo sapiens) (UniProt P40763); test: ATG_STAT3_CIS: Attagene CIS-FACTORIAL HepG2 Assay for human Signal Transducer and Activator of Transcription 3 (STAT3) (AID 2282963); settings: HepG2, Attagene cis-factorial STAT3 reporter transcription; actives raise or lower the signal
Chain of Signal transducer and activator of transcription 3 (Homo sapiens) (P40763 whole entry, looked up, the tested form may be a part): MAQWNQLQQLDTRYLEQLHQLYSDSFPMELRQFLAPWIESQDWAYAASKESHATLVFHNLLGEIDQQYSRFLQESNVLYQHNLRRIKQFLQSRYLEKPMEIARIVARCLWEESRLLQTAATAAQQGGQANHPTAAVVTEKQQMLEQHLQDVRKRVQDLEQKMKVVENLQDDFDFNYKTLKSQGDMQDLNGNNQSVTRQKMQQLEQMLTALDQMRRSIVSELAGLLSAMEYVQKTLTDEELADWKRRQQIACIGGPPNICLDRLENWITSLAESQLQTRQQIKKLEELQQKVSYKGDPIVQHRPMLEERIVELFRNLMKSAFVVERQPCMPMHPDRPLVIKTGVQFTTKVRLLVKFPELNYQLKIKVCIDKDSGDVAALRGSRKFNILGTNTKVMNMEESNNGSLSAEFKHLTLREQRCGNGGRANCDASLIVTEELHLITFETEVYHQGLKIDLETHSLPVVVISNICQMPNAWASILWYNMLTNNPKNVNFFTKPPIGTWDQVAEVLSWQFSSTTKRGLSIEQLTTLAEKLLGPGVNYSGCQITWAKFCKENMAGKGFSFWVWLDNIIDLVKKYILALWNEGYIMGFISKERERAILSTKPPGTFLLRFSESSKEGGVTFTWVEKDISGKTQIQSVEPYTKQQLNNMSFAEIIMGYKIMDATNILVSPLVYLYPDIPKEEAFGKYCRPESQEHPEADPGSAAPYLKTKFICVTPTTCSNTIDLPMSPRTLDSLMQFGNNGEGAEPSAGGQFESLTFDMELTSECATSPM
Summary of the method: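 Fluorescence intensity of 6-FAM-labelled reporter fragments, separated by capillary electrophoresis after RT-PCR, gave the signal. Cells were HepG2 transfected with cis-element reporter units and treated 24 h; fitting was bidirectional relative to DMSO.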

[9] = ATG_TA_CIS: Attagene CIS-FACTORIAL HepG2 Assay for human TA Basal Promoter (AID 2282964); settings: HepG2 Attagene CIS-factorial TA basal promoter reporter; actives raise or lower the signal
Summary of the method: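 Background internal-marker endpoint from a 52-component HepG2 cis-reporter panel. Cells treated 24 h; reporter transcripts quantified via RT-PCR and CE fluorescence against DMSO baseline.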

[10] = ATG_TCF_b_cat_CIS: Attagene CIS-FACTORIAL HepG2 Assay for human T-Cell-Factor with beta-catenin (TCF/b-cat) (AID 2282965); settings: HepG2 TCF/beta-catenin cis-reporter transcription, actives raise or lower the signal
Summary of the method: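 HepG2 cells transiently transfected with cis-promoter-driven multiplexed reporter units; reporter mRNA measured 24 h after dosing by RT-PCR, FAM labelling, HpaI digestion and capillary electrophoresis. Bidirectional fitting relative to DMSO baseline.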

SMILES	outcome [1]	AC50 [2]	outcome [3]	outcome [4]	outcome [5]	outcome [6]	outcome [7]	outcome [8]	outcome [9]	outcome [10]	outcome [2]	AC50 [4]	AC50 [10]	AC50 [6]	AC50 [7]	AC50 [1]	AC50 [9]	AC50 [3]
O=c1c2ccccc2nnn1CCl	inactive	7.09 µM (active)	inactive	inactive	inactive	inactive	inactive	inactive	inactive	inactive	–	–	–	–	–	–	–	–
CCCCCCCCCCCCCCCC[N+](C)(C)CC	inactive	–	inactive	–	inactive	inactive	inactive	inactive	inactive	–	inactive	8.95 µM (active)	5.99 µM (active)	–	–	–	–	–
O=C1CC2CC1C1CCCC21 (stereo not given)	inactive	40.8 µM (active)	inactive	inactive	inactive	inactive	inactive	inactive	inactive	inactive	–	–	–	–	–	–	–	–
CCCCCCCCO[C@@H]1O[C@H](CO)[C@@H](O)[C@H](O)[C@H]1O	inactive	–	inactive	inactive	inactive	inactive	inactive	inactive	inactive	inactive	inactive	–	–	–	–	–	–	–
Cc1ccc(C(C)c2ccc(C)c(C)c2)cc1C	inactive	3.88 µM (active)	inactive	inactive	inactive	–	–	inactive	inactive	inactive	–	–	–	100 µM (active)	147 µM (active)	–	–	–
CC=CCO	inactive	26.8 µM (active)	inactive	inactive	inactive	inactive	inactive	inactive	inactive	inactive	–	–	–	–	–	–	–	–
COC(=O)c1ccc2cc(C(=O)OC)ccc2c1	inactive	–	inactive	inactive	inactive	inactive	inactive	inactive	inactive	inactive	inactive	–	–	–	–	–	–	–
O=S(=O)(Oc1ccc(Cl)cc1Cl)c1ccccc1	inactive	2.2 µM (active)	inactive	inactive	inactive	inactive	inactive	inactive	inactive	inactive	–	–	–	–	–	–	–	–
CCCCC/C=C\C/C=C\CCCCCCCC(=O)OC	–	5.54 µM (active)	inactive	inactive	inactive	inactive	inactive	inactive	–	inactive	–	–	–	–	–	73.3 µM (active)	100 µM (active)	–
Cc1ccc(N)c([N+](=O)[O-])c1	inactive	–	inactive	inactive	inactive	inactive	inactive	inactive	inactive	inactive	inactive	–	–	–	–	–	–	–
CCC(Cc1ccccc1)(C(=O)c1ccc(N2CCOCC2)cc1)N(C)C (stereo not given)	–	1.7 µM (active)	inactive	–	inactive	inactive	inactive	inactive	–	–	–	21.4 µM (active)	49.8 µM (active)	–	–	42 µM (active)	30.2 µM (active)	–
CC(=O)OCC(C)OC(C)=O (stereo not given)	inactive	–	inactive	inactive	inactive	inactive	inactive	inactive	inactive	inactive	inactive	–	–	–	–	–	–	–
CCCCCCCCCCCCCCCC(=O)OCC	inactive	31.1 µM (active)	inactive	inactive	inactive	inactive	inactive	inactive	inactive	inactive	–	–	–	–	–	–	–	–
CCCCCCCC[N+](C)(CCCCCCCC)CCCCCCCC	inactive	–	inactive	inactive	inactive	inactive	inactive	inactive	inactive	inactive	inactive	–	–	–	–	–	–	–
C(=CC=Nc1ccccc1)C=CNc1ccccc1	inactive	32.3 µM (active)	inactive	inactive	inactive	inactive	inactive	inactive	inactive	inactive	–	–	–	–	–	–	–	–
CC=C1CC2C=CC1C2 (stereo not given)	inactive	3.1 µM (active)	inactive	inactive	inactive	inactive	inactive	inactive	inactive	inactive	–	–	–	–	–	–	–	–
C=CCOCC(O)CCl (stereo not given)	inactive	35.5 µM (active)	inactive	inactive	inactive	inactive	inactive	inactive	inactive	inactive	–	–	–	–	–	–	–	–
Cc1ccc(OC(=O)CC(C)C)cc1	inactive	–	inactive	inactive	inactive	inactive	inactive	inactive	inactive	inactive	inactive	–	–	–	–	–	–	–
CC(=O)CC(N)=O	inactive	0.0836 µM (active)	inactive	inactive	inactive	inactive	inactive	inactive	inactive	inactive	–	–	–	–	–	–	–	–
O=C1CCCN1CCO	inactive	–	inactive	inactive	inactive	inactive	inactive	inactive	inactive	inactive	inactive	–	–	–	–	–	–	–
CCCCCCCCCCOS(=O)(=O)O	inactive	–	–	–	inactive	inactive	inactive	inactive	inactive	inactive	inactive	55 µM (active)	–	–	–	–	–	13.4 µM (active)
Cc1cccc(C(=O)O)c1	inactive	–	inactive	inactive	inactive	inactive	inactive	inactive	inactive	inactive	inactive	–	–	–	–	–	–	–
Cc1ccccc1C	inactive	36.5 µM (active)	inactive	inactive	inactive	inactive	inactive	inactive	inactive	inactive	–	–	–	–	–	–	–	–
CCC(CC)C(=O)O	inactive	–	inactive	inactive	inactive	inactive	inactive	inactive	inactive	inactive	inactive	–	–	–	–	–	–	–
CC(C)c1ccc2c(C(C)C)cc(C(C)C)c(S(=O)(=O)O)c2c1	inactive	1.56 µM (active)	inactive	inactive	inactive	inactive	–	inactive	inactive	inactive	–	–	–	–	22.4 µM (active)	–	–	–
